# ChEMBL document CHEMBL3988442, “University of Dundee, Small-Polar-MMV Screening Library” (2021)
# In all, about 53,000 compounds went through this assay and about 900 (1.7%) showed an effect of 50% or more. The sample holds strong results, similar compounds and a random draw of the others, so the mix is not that of the screen.
# System: Mycobacterium tuberculosis
# Assay: Cornell - Phenotypic assay to identify agents that inhibit growth of Mycobacterium tuberculosis
# Assay type: functional
# Design: scale not given: direction of the effect not stated beside the values
# Conditions: 10 mM as filed; unlikely as a test dose
row,SMILES,Percent Effect
1,COCC(=O)NCc1ccc(-c2ncncc2C(=O)N(C)C)cc1,50.66%
2,Cc1ccc(CN(CCCn2ccnc2)Cc2ccccc2O)s1.O=C(O)CC(O)(CC(=O)O)C(=O)O,-13.23%
3,COc1ccc(NC(=O)c2nc(C)sc2C(C)C)cn1,41.95%
4,Cc1ccc(-c2nnc(CNCCn3cc(C)cn3)o2)cc1,51.67%
5,Cc1nc(CCC(N)=O)cc(C2CCCCN2S(C)(=O)=O)n1 (centres undefined),34.9%
6,FC(F)(F)c1cc(C2CCCN(c3ncccn3)C2)n2ccnc2n1 (centres undefined),58.69%
7,CSC(C)C(=O)N1CCCN(Cc2nccn2C)CC1 (centres undefined),-38.31%
8,CN(Cc1nccs1)c1nc(-c2ccccn2)nc2c1CCNCC2,28.38%
9,CCCNc1ccc(C(=O)NCCc2cccc(Cl)c2)cn1,-5.958%
10,COCCC(=O)N1CCCC1c1nc(C)c2c(n1)N(C)C(=O)CC2 (centres undefined),9.481%
11,CN(C)C(=O)C1CN(c2ccncn2)CCN(C2CCOCC2)C1 (centres undefined),-28.59%
12,O=C(NCCc1ccc(Cl)s1)N1CCS(=O)(=O)CC1,3.625%
13,CCc1ccc(NC(C(N)=O)c2ccc(F)cc2)cc1 (centres undefined),17.32%
14,CCC(CN1CCCC1)n1cncc1-c1cnn(Cc2ccccc2)c1.Cl (centres undefined),36.43%
15,CN1C(=O)C2(CCN(C(=O)C3CCOCC3)CC2)c2ccccc21,10.41%
16,Fc1cc(F)cc(CN2CCC(c3cc4ncccc4cn3)CC2)c1,48.17%
17,Cc1ccc(-c2cc(C(=O)NC(C)C(=O)N3CCCCC3)on2)cc1 (centres undefined),17.57%
18,CC(C)c1nc2oc(C(=O)N3CCOCC3)c(N)c2c2c1CCCC2,5.641%
19,Cc1cnc(-c2nc(NC3CCCC3)ncc2-c2onc(C)c2C)cn1,7.273%
20,CC(C)CN1Cc2c(C(=O)N(C)C)ncn2-c2ccccc2S1(=O)=O,-10.19%
21,COc1ccc(N2CCN(C(=O)Cn3nc(C)c(Cl)c3C)CC2)cc1,54.85%
22,CCc1cc(C(=O)N2CCC3(CCCN(CC4CC4)C3=O)C2)cs1 (centres undefined),1.27%
23,CC(=O)Nc1nc(C(=O)NC(C)c2ccncc2)cs1 (centres undefined),-46.84%
24,CN(Cc1ccc(-n2cccn2)cc1)C(=O)CCC(F)(F)F,-2.335%
25,Cn1nnc(NCc2ccc(-c3ccc(Br)cc3)o2)n1,60.92%
26,c1ccc(-c2nc(CCNCc3ccncc3)co2)cc1,-12.86%
27,CS(=O)(=O)N1CCCC(c2nc(-c3ccccc3)c[nH]2)C1 (centres undefined),4.975%
28,CCN(Cc1ccc(C(C)C)cc1)C(=O)c1csc(CN(C)C)n1,-18.18%
29,O=C(NCc1cccnc1)[C@H]1C[C@@H]2CCN(c3ccncn3)C[C@H]2O1.O=C(O)C(F)(F)F.O=C(O)C(F)(F)F,15.26%
